TDP1 cell CPT = growth inhibition of DT40 Tdp1-/-;hTDP1 cells with camptothecin (screen for TDP1 inhibitors); chicken DT40 Tdp1-/-;hTDP1 cells + 20 nM CPT, ATP luminescence, 48 h; Potency, µM (doses to about 46.2 µM), for inactives: top-dose activity change, negative = growth inhibition, most hits filed as inhibitors; 12% of 420,000 active; AID 686979; further: potency means the concentration at half of the fitted maximal effect; on the % scale 0 is the no-effect control and ±100 the full control effect; nearly all actives have a fitted effect of over 55% in size
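Chicken DT40 Tdp1-/- cells complemented with human TDP1, 400 cells/well, exposed to compounds plus 20 nM camptothecin for at least 48 h at 37 C; viability read as ATP content by CellTiter-Glo luminescence.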
TDP1 block = inhibitors of human tyrosyl-DNA phosphodiesterase TDP1; recombinant TDP1, AlphaScreen DNA substrate cleavage; Potency, µM (series often up to 130 µM), without a hit: top-dose activity change, negative = inhibition, usual class: inhibitors; 0.28% of 350,000 active; AID 485290; further: potency means the concentration at half of the fitted maximal effect; on the % scale 0 is the no-effect control and ±100 the full control effect; nearly all actives have a fitted effect of over 40% in size
Target sequence (Q9NUW8 whole entry, looked up): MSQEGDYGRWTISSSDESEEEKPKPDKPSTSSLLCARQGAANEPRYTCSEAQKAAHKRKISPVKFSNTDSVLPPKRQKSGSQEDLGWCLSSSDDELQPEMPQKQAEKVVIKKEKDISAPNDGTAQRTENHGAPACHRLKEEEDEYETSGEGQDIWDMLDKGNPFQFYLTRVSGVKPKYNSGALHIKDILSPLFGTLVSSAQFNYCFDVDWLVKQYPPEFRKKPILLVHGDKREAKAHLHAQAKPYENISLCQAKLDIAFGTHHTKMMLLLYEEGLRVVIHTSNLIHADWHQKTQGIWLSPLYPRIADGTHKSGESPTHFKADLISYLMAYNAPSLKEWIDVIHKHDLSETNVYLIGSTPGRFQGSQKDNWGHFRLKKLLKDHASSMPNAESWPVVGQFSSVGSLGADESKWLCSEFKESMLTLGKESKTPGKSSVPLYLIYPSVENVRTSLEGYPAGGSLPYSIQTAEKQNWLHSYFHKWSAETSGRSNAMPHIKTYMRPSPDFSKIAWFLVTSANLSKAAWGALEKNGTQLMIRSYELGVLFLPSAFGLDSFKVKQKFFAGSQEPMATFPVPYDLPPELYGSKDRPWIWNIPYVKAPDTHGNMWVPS
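Recombinant E. coli-expressed Tdp1 (1 nM) preincubated with compound 15 min at RT, then 5'-biotin/3'-phosphotyrosine-FITC DNA substrate (15 nM) added for 5 min. AlphaScreen beads (10 ug/ml) added, 10 min RT; tyrosine-FITC cleavage read as signal loss.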
HepG2 tox = counter-screen for TGF-b inhibitors: cytotoxicity in HepG2 cells; HepG2 CAGA-GFP viability, ATP luminescence, 18 h; Potency, µM (series often up to 46.1 µM), without a hit: top-dose activity change, negative = cytotoxicity, most hits filed as cytotoxic; 0.76% of 410,000 active; AID 588856; further: potency means the concentration at half of the fitted maximal effect
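CellTiter-Glo luminescence gave cytotoxicity after 18 hours at 37 degrees C. The cells were HepG2 CAGA-GFP in 1% FBS DMEM, stimulated with 500 pg/mL TGF-beta after compound addition. %Activity was normalised to no-cell wells (complete cell-killing) and DMSO (no toxicity), and curves were fitted and classified.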
TGFb inhibitor = inhibitors of TGF-b signaling; HepG2 CAGA-GFP TGF-b/SMAD3 reporter, GFP fluorescence, 18 h; TGF-beta stimulated, 500 pg/mL final; Potency, µM (top dose mostly 46.1 µM), inactives show top-dose activity, negative = inhibition, hits mostly inhibitors; 1.2% of 410,000 active; further: potency means the concentration at half of the fitted maximal effect; on the % scale 0 is the no-effect control and ±100 the full control effect; nearly all actives have a fitted effect of over 65% in size
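Smad-responsive CAGA-GFP expression was quantified in HEPG2 cells exposed to compounds and 500 pg/mL final TGF-beta for 18 h at 37 degrees C; unstimulated wells defined full inhibition.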
TDP1 cell noCPT = qHTS for Inhibitors of human tyrosyl-DNA phosphodiesterase 1 (TDP1): qHTS in cells in absence of CPT; AID 686978, 2013; 15% of 420,000 active; DT40 Tdp1-/- hTDP1 cells, no CPT, ATP luminescence, 48 h; Potency, µM (highest dose often 46.2 µM), for the others: at the top dose activity change, negative = growth inhibition, hits mostly inhibitors; further: potency means the concentration at half of the fitted maximal effect; on the % scale 0 is the no-effect control and ±100 the full control effect; nearly all actives have a fitted effect of over 55% in size
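Luminescent ATP content (CellTiter-Glo) served as the growth readout. Knockout chicken DT40 cells expressing human TDP1 were exposed to compounds without camptothecin for a minimum 48 hr at 37 °C.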
IL1B secr inh = inflammasome signaling inhibition, IL-1 beta readout; THP-1 LPS/ATP IL-1B secretion, AlphaLISA, 16 h; active compounds read low; 4.7% of 360,000 active; activity change, % at 57.5 µM; in the data active means activity change below about -50%; inconclusive means mostly about -30% to -49%; further: on the % scale 0 is the no-effect control and ±100 the full control effect
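Secreted IL-1B measured by AlphaLISA bead assay after 16 h compound exposure of THP-1 cells; compounds (final up to 57.5 uM) added 1 h before LPS (250 ng/mL) and ATP (1.25 mM) stimulation; lower signal means less secretion.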
An asterisk follows results filed as active; ? = inconclusive; / = no result shown; [ ] = another dose, or the depositor's remark. This is a sample that favours compounds with a hit; in the whole collection about 18% have one here. Unless noted, the call rests on the fitted dose curve; in most records, active means well fitted curve in the direction sought with a large enough effect; inconclusive means small, poorly fitted or top-dose-only effect, or another doubt; inactive means no such curve, though single readings can be large; an effect the other way counts as inactive or inconclusive.

SMILES	TDP1 cell CPT	TDP1 block	HepG2 tox	TGFb inhibitor	TDP1 cell noCPT	IL1B secr inh
CCN(CC)S(=O)(=O)c1ccc2[nH]c(=O)cc(C(=O)Nc3cccc(C(C)=O)c3)c2c1	3.8%	2.5%	0.5%	4.2%	?	17.4
COc1cc(OC)cc(C(=O)NCCCCNC(=O)c2cc(OC)cc(OC)c2)c1	1.8%	/	-22.6%	-18.9%	-19.0%	/
CC1CCN(C(=O)c2ccc(S(=O)(=O)N3CCCC3)cc2)CC1	-24.3%	0.6%	4.2%	10.1%	17.1%	15.6
COc1ccccc1/C=C/CN1CCC(Oc2ccc(C(=O)N3CCCCC3)cc2)CC1	?	5.5%[56.1 µM]	-47.6%	0.0%	25.9µM*	-56.8*
Cc1ccc2nc(-c3ccccc3)c(Cc3ccsc3)n2c1	14.6µM*	/	/	/	16.4µM*	-13.1
CCC(NC(=O)COc1cc2c(c3oc(=O)c(C)c(C)c13)CCC(C)(C)O2)C(=O)O (configuration not stated)	25.1%	/	6.3%	12.1%	-0.7%	-3.4
O=C(Nc1cccs1)Nc1nnc([C@@H]2C[C@H](O)[C@@H](CO)O2)s1	-29.8%	/	-4.0%	8.3%	-15.4%	62.2
Cc1ccccc1Cn1c(O)c(N=NC(=S)Nc2ccccc2F)c2ccccc21	5.8µM*	10.3%	5.4%	8.4%	6.51µM*	-8.9
CCOc1cc(C(=O)OCC(=O)NCc2ccco2)cc(OCC)c1OCC	-28.3%	-6.2%	-1.4%	0.0%	?	-15.7
O=C(Nc1ccc2nn(-c3ccccc3)nc2c1)c1ccc2c(c1)OCCO2	?	-2.1%	-42.9%	-24.2%	7.31µM*	-7.0
COc1ccccc1Cn1c(CNS(=O)(=O)c2c(C)cc(C)cc2C)nc2cccnc21	16.4µM*	11.0%	-28.2%	?	16.4µM*	/
COCCn1c(=S)[nH]c2cc(C(=O)N3CCN(c4ccccc4OC)CC3)ccc2c1=O	?	1.0%	-15.4%	-12.7%	?	4.3
O=C(NCC1CCCN1S(=O)(=O)c1cccs1)c1cccc(F)c1 (configuration not stated)	16.4µM*	-0.3%	3.4%	0.0%	18.4µM*	2.5
Cc1ccccc1CSc1nc2c(c(=O)[nH]1)CCC2	?	4.4%	-3.4%	-6.5%	-29.6%	10.9
COc1ccc(NC(=O)c2c(C)oc3ccc(O)c(CN4CCCCCC4)c23)cc1Cl	25.9µM*	3.7%	-60.3%	?	?	/
COc1ccc(CCNC(=O)C(=O)NCc2ccccc2)cc1OC	5.17µM*	-2.9%	-12.7%	-18.7%	5.17µM*	32.4
COc1ccccc1N1C(N)=NC(N)=NC12CCCCC2	9.9%	/	5.5%	-1.1%	?	33.8
O=C1CSC(=NC2CCCCC2)N1	23.1µM*	4.7%	-18.5%	-21.4%	18.4µM*	-95.6*
CC(=O)N/C(=C/c1ccccc1)c1sc2ccccc2[n+]1CCCCI	20µM*	/	2.8%	12.2%	11.2µM*	/
O=C(COc1ccc(/C=N/NS(=O)(=O)c2ccccc2)cc1)Nc1cccc(Cl)c1	?	5.2%	-8.6%	?	20.6µM*	-11.0
O=C(c1ccc(OC2CCN(C/C=C/c3ccccc3)CC2)cc1)N1CCCCC1	?	4.2%	-23.8%	6.6%	?	?
O=C(COc1ccc(Cl)cc1Br)NCC(c1ccco1)N1CCCC1 (configuration not stated)	?	5.3%	-30.7%	?	18.4µM*	-2.6
O=C(Nc1ccccc1)c1cc(C2CCCCN2C(=O)c2ccccc2)on1 (configuration not stated)	20.6µM*	/	-25.5%	?	?	17.8
CC(C(=O)NCc1ccccc1Cl)n1ccc2cc(S(=O)(=O)N3CCCCC3)ccc21 (configuration not stated)	16.4µM*	5.6%	-23.4%	-20.1%	16.4µM*	/
O=C1OCC2=C1C(c1ccc3c(c1)OCO3)c1cc3c(cc1O2)OCO3 (configuration not stated)	2.06µM*	/	0.4%	-10.4%	2.31µM*	5.6
SMILES	TDP1 cell CPT	TDP1 block	HepG2 tox	TGFb inhibitor	TDP1 cell noCPT	IL1B secr inh
Cc1ccc(NC(=O)Cn2c(=O)n(-c3ccc(C)cc3)c(=O)c3ccc(C(=O)NCc4ccccc4Cl)cc32)cc1	7.31µM*	2.3%	-29.6%	?	13µM*	/
CCc1ccc(-n2nc3ccc(NC(=O)COc4ccc(OC)cc4)cc3n2)cc1	-14.9%	/	-17.0%	-9.9%	-3.2%	/
O=C(CCNC(=O)C1CCN(S(=O)(=O)c2ccccc2)CC1)NCc1ccc(Cl)cc1	-26.8%	1.7%	-20.7%	-1.6%	?	8.0
Cc1cccc(NC(=O)c2cc(-c3ccc4c(c3)OCCO4)on2)c1	23.1µM*	-1.6%	-62.3%	40.3%	?	/
COc1ccc(NC(=O)C2(C)CCN2CCOc2ccc(C)cc2)cc1OC (configuration not stated)	?	/	11.9%	-1.7%	?	-9.5
COc1ccc(CNC(=O)c2cccc3c(-c4cccnc4)coc23)cc1OC	1.16µM*	/	-27.7%	-6.9%	1.46µM*	-20.4
Cc1cc(/C=C2\C(=N)N3N=C(CC(=O)N4CCOCC4)SC3=NC2=O)c(C)n1Cc1ccccc1	1.4%	/	27.9%	0.8%	10.4%	20.4
CC[N+](CC)(CC#Cc1ccccc1)CC(=O)c1ccc(Cl)cc1	5.8µM*	5.4%	-22.3%	22.1%	5.8µM*	-3.2
Cc1ccccc1OCC(=O)Nc1ccc(C)c(S(=O)(=O)N2CCCCCC2)c1	?	-2.9%[0.505 µM]	-2.2%	?	?	-22.1
COC(=O)C(/C=N/O)NC(=O)c1ccccc1 (configuration not stated)	-11.8%	5.9%	15.6%	20.8%	-12.2%	-11.9
O=C(CCNS(=O)(=O)c1ccccc1)OCc1nc2ccsc2c(=O)[nH]1	5.8%	/	3.1%	-9.5%	9.7%	28.4
CCN(CC)C(=O)N1CCN(/[N+]([O-])=N/Oc2ccc([N+](=O)[O-])cc2[N+](=O)[O-])CC1	/	/	-34.4%	?	/	/
c1ccc2c(CSCCc3ccncc3)cccc2c1	23.1µM*	0.0%	3.6%	-14.0%	20.6µM*	17.3
COc1ccccc1C(=O)Nc1ccc2nc3n(c(=O)c2c1)CCCC3	?	/	-3.0%	-5.7%	-25.4%	-9.5
COc1ccc(C(=O)CC(=O)C(=O)Nc2cc(OC)ccc2OC)cc1	-1.7%	/	0.6%	7.7%	?	18.3

Compound activity as filed in PubChem BioAssay.
